Laboratory results as given in the supplement of paper PMC7801607.

Tests used:
CHO = assay: % viability of CHO cells (MTT); higher = less toxic; settings: 48 h
Summary of the method: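 After overnight attachment of CHO cells seeded at 10^6 cells/well in 200 µL, the medium was exchanged for fresh medium holding compound at 2 or 20 µM. Exposure lasted 48 h. Survival was read with the colorimetric tetrazolium (MTT) assay and expressed as percent of untreated cells.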

HepG2-A16-CD81 = assay: % inhibition of HepG2 viability (CellTiter-Glo); higher = more toxic; settings: 5 µM
[1] = system: Plasmodium falciparum NF54 stage IV/V gametocytes; assay: % inhibition of gametocyte viability (PrestoBlue); higher = more inhibition; settings: 48 h
Summary of the method: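 Compound at 1 or 5 µM was incubated with Stage IV/V NF54 gametocytes (2% gametocytaemia, 5% haematocrit) for 48 h at 37 °C, stationary and hypoxic. A 2 h PrestoBlue step followed, with fluorescence read at 612 nm on transferred supernatant. Inhibition of gametocyte viability, in percent, was normalised to vehicle and kill controls from a single run.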

[2] = system: Plasmodium falciparum NF54 asexual blood stage; assay: % inhibition of asexual blood stage proliferation (pLDH); higher = more inhibition; settings: 72 h
Summary of the method: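 Compound was tested at 2 or 20 µM against Plasmodium falciparum NF54 ring stages (1% haematocrit, 2% parasitaemia) for 72 h at 37 °C in 4% CO2, 3% O2 and 93% N2. Survival was read at 620 nm with the parasite lactate dehydrogenase assay, and inhibition of asexual proliferation was given as a percentage of controls.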

[3] = system: Plasmodium falciparum NF54 stage IV/V gametocytes; assay: % inhibition of gametocyte viability (ATP bioluminescence); higher = more inhibition; settings: 24 h
Summary of the method: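 Compound at 1 or 5 µM was tested on stage IV/V NF54 gametocytes, enriched on density gradients and plated at 30,000 per well in 96-well plates. After 24 h at 37 °C, ATP was quantified by Promega BacTiter Glo bioluminescence. Values are percent inhibition of gametocyte viability from one run, normalised to controls.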

[4] = system: Plasmodium falciparum NF54 stage IV/V gametocytes; assay: % inhibition of gametocyte viability (luciferase reporter); higher = more inhibition; settings: 48 h
Summary of the method: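 Luminescence from 30 µL lysate combined with 30 µL Promega luciferin substrate was recorded on a GloMax-Multi+ reader using 10 s integration. The lysate came from stage IV/V NF54-Pfs16-GFP-Luc gametocytes (2% gametocytaemia, 2% haematocrit) held with compound at 1 or 5 µM for 48 h at 37 °C under stationary, hypoxic conditions. Percent inhibition was normalised against controls run once.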

[5] = system: Plasmodium berghei ANKA liver stage in HepG2-A16-CD81; assay: % inhibition of liver stage parasite viability (luciferase); higher = more inhibition; settings: 5 µM; 48 h
Method: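 Single-concentration screen of the MMV Pandemic Response Box. P. falciparum NF54 asexual blood stages: pLDH assay, 72 h at 37 °C, 2 and 20 µM, n=2. Stage IV/V gametocytes (NF54): luciferase reporter (NF54-Pfs16-GFP-Luc, 48 h), ATP bioluminescence (24 h) and PrestoBlue (48 h) at 1 and 5 µM, n=1. P. berghei liver stage (luciferase in HepG2-A16-CD81, 48 h post infection) at 5 µM, n=4. All normalised to DMSO and kill controls as % inhibition.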
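Wherever % inhibition of HepG2 viability (CellTiter-Glo) is given: HepG2-A16-CD81 hepatoma cells plated as in the liver-stage assay but without sporozoites, with DMSO wells as negative and 25 µM puromycin as positive control.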

Row | Compound | % viability of CHO cells (CHO; 2 µM) [%] | % viability of CHO cells (CHO; 20 µM) [%] | % inhibition of HepG2 viability (HepG2-A16-CD81) [%] | % inhibition of gametocyte viability ([1]; 1 µM) [%] | % inhibition of gametocyte viability ([1]; 5 µM) [%] | % inhibition of asexual blood stage proliferation ([2]; 2 µM) [%] | % inhibition of asexual blood stage proliferation ([2]; 20 µM) [%] | % inhibition of gametocyte viability ([3]; 1 µM) [%] | % inhibition of gametocyte viability ([3]; 5 µM) [%] | % inhibition of gametocyte viability ([4]; 1 µM) [%] | % inhibition of gametocyte viability ([4]; 5 µM) [%] | % inhibition of liver stage parasite viability [5] [%]
1 | Cc1cc(-c2ccccc2)c(C(=O)C(=O)Nc2ccc(N3CCN(c4ncc(F)cn4)CC3)cc2)n1C | 90.7 | 72.7 | 10.6 | < 0 | < 0 | 2.18 | 63.9 | 5.9 | 5.39 | < 0 | < 0 | 58.8
2 | c1ccc(-c2nnc3c4ccccc4c(N4CCNCC4)nn23)cc1 | 101 | 91.4 | 10.4 | 27.8 | 50.3 | 3.14 | 69.2 | < 0 | 0.889 | < 0 | 11.9 | 7.03
3 | COc1ccc2cc3[n+](cc2c1OCCN(CCn1cncn1)Cc1ccc(F)cc1F)CCc1cc2c(cc1-3)OCO2 | 89.4 | 74.2 | 22.1 | < 0 | < 0 | 78.3 | 84.3 | < 0 | 30.9 | < 0 | 10.3 | 2.84
4 | COc1ccc(OCc2ccc(COc3c(Cl)cccc3Cl)cc2)c(Cl)c1 | 99.5 | 100 | -5.86 | < 0 | < 0 | 21.2 | 68.1 | 4.45 | < 0 | < 0 | < 0 | 33.2
5 | CO/N=C(\C(=O)N[C@@H]1C(=O)N2C(C(=O)OCOC(=O)C(C)(C)C)=C(/C=C\c3scnc3C)CS[C@H]12)c1csc(N)n1 | 146 | 60.3 | -3.45 | < 0 | 1.37 | 7.74 | 37.7 | 0.449 | 5.98 | < 0 | 22.6 | 34
6 | CCN(CC)CCn1c(=N)n(CC(O)COc2ccc(Cl)cc2Cl)c2ccccc21 (stereo unspecified) | 98.9 | 0.284 | 2.98 | < 0 | < 0 | 95.4 | 101 | 82.2 | 90.7 | < 0 | 91.6 | 42.1
7 | Cc1ccc(N2CCC(CCOc3ccc(S(C)(=O)=O)cc3)CC2)nn1 | 89.6 | 123 | 1.45 | 0.785 | < 0 | 9.69 | 64.6 | 1.5 | < 0 | 0.296 | < 0 | 17.8
8 | O=C(NC(=O)N1CCCc2ccccc21)c1ccc(Cl)cc1Cl | 95.4 | 99.1 | -0.619 | 0.538 | 13.4 | 1.37 | -6.87 | < 0 | < 0 | < 0 | < 0 | 36.8
9 | C[C@@H](NC(=O)c1ccccc1-c1ccccc1)B(O)O | 84 | 94 | 7.46 | 10.1 | 30.5 | -8.74 | -3.48 | 3.08 | < 0 | < 0 | < 0 | 19.8
10 | COc1cc(NCc2ccc3nc(N)nc(N)c3c2C)cc(OC)c1OC | 109 | 47.7 | 17.2 | < 0 | < 0 | 40.8 | 88.6 | < 0 | < 0 | < 0 | < 0 | 69.1
11 | CC1(C)CC(NC(=O)C(=O)Nc2ccc(Cl)cc2)CC(C)(C)N1 | 87.7 | 57.9 | -9.07 | 22.5 | 17.1 | -0.102 | 60.5 | 0.497 | 3.94 | 3.24 | 13.9 | 31.6
12 | CCc1ccc(C2CC(C(F)(F)F)n3ncc(C(=O)NCc4ccc(OC)cc4)c3N2)cc1 (stereo unspecified) | 83 | 61.2 | 8.05 | < 0 | 34.6 | 37.2 | 67.7 | 2.93 | 4.83 | < 0 | 6.49 | 32.1
13 | CCOc1noc2cc(OCCC3CCN(c4ccc(C)nn4)CC3)ccc12 | 66.5 | 58 | 1.58 | 16.1 | 23.3 | 84.1 | 70.5 | 6.06 | 0.657 | 6.47 | 5.12 | 27.3
